The structures appear in SMILES notation. Records with an inconclusive call do not appear. A number with no mark means an inactive call. Activity calls are given as the source filed them. The call rests on the fitted dose curve; in most records, active means well fitted cell-killing curve with a large enough effect in the repeat runs; inconclusive means weak or mixed curves, or effect the other way; inactive means no such curve, though single readings can be large or run the other way.
On the % scale 0 is the no-effect control and ±100 the full control effect.

The assay in a line: Caspase-3/7 induction in CHO-K1 cells by small molecules, qHTS cell viability counter screen (AID 1346979). Further: nearly all actives have a fitted effect of over 35% in size. The following applies: CellTiter-Fluor fluorescence, 17 h; series mostly up to 92.4 µM; activity change, negative = cytotoxicity: at the top concentration. The source says: National Center for Advancing Translational Sciences [NCATS]
NIH Chemical Genomics Center [NCGC]
U.S. Environmental Protection Agency [EPA]
National Institutes of Environmental Health Sciences [NIEHS]
National Toxicology Program [NTP]
U.S. Food and Drug Administration [FDA]
Apoptosis is a process of programmed cell death and plays a central role in the development of multicellular organisms. It is a highly regulated process and induces cell death by activating caspases, which are the members of cysteine aspartic acid-specific protease (caspase) family. Caspases involved in apoptosis are classified by their mechanism of action as initiator caspases (caspase-2, -8, -9 and -10) and executioner caspases (caspase-3, -6, and -7). Inhibition of apoptosis results in number of cancers, autoimmune diseases, inflammatory diseases and viral infection. To identify small molecule compounds that induce apoptosis, a homogeneous, luminescent Caspase-Glo 3/7 assay was used. Wild type CHO-K1 cells were used to screen Tox21 libraries for identifying caspase-3/7 activity inducers. Also cytotoxicity of the compounds was tested in parallel by measuring the cell viability using CellTiter-Fluor assay system in the same wells.
Tox21 Assay Protocol Summary:
CHO-K1 cells were dispensed at 1,500 per well in 5uL of culture medium into white solid bottom 1536-well plates (Corning Life Sciences, Corning, NY) using a Multidrop Combi (Thermo Scientific, Waltham, MA) dispenser. The assay plates were incubated at 37 C and 5% CO2 for 5hr, and then 23nL of compounds dissolved in DMSO and positive control were transferred using a Pintool station (Wako, San Diego, CA). The assay plates were incubated at 37C and 5% CO2 for 17hr. For cytotoxicity read, after 16hr incubation at 37C, 1uL CellTiter-Fluor reagent (Promega Corporation, Madison, WI) was added to each well of the assay plates using Flying Reagent Dispenser (FRD, Aurora Discovery, San Diego, CA). After 1hr incubation at 37C and 5% CO2, the fluorescence signal was quantified using a ViewLux plate reader (PerkinElmer, Shelton, CT).
Turning to `O=C(Cl)C(Cl)(Cl)Cl`, the “activity change, negative = cytotoxicity” value is 10.3%.

As to `CNC(=O)NC(O)C(Cl)(Cl)Cl` (stereo not given), the “activity change, negative = cytotoxicity” value is 6.69% [at 42.5 µM].

On to `O=c1[nH]c2ccccc2n1C1CCNCC1`, for which the “activity change, negative = cytotoxicity” value is -3.13% [at 42.5 µM].

Take `CC(C)(N)Cc1ccc(Cl)cc1`: the “activity change, negative = cytotoxicity” value is 1.01% [at 42.5 µM].

With `CC(O)CCl` (stereo not given), the “activity change, negative = cytotoxicity” value is 1.89%.

For the compound `N[C@@H](Cc1ccc(Oc2cc(I)c(O)c(I)c2)c(I)c1)C(=O)O`, the “activity change, negative = cytotoxicity” value was -1.15% [at 42.5 µM].

On to `CC1=C2[C@H]3OC(=O)[C@@H](C)[C@@H]3CC[C@@]2(C)C=CC1=O`, for which the “activity change, negative = cytotoxicity” value was 7.87% [at 42.5 µM].

Turning to `CCCOC(=O)Cc1ccc(OCC(=O)N(CC)CC)c(OC)c1`, the “activity change, negative = cytotoxicity” value was 2.71% [at 42.5 µM].

In the case of `CCCC[N+](=O)[O-]`, the “activity change, negative = cytotoxicity” value is 5.52%.

For `O=C(Cl)CCl`, the “activity change, negative = cytotoxicity” value is -5.13%.

For the compound `CS(=O)(=O)c1ccc(C(=O)C2C(=O)CCCC2=O)c(Cl)c1COCC(F)(F)F`, the “activity change, negative = cytotoxicity” value was 10.5%.

Regarding `Brc1c(Br)c(Br)c(Br)c(Br)c1Br`, the activity change, negative = cytotoxicity is 1.28% [at 8.39 µM].

Regarding `CC(C)(C)NC[C@H](O)c1ccc(O)cc1Cl`, the “activity change, negative = cytotoxicity” value is -0.814% [at 42.5 µM].

In the case of `ClCCCCl`, the “activity change, negative = cytotoxicity” value was 10.1%.

Turning to `NC(=O)CS(=O)C(c1ccccc1)c1ccccc1` (stereo not given), the “activity change, negative = cytotoxicity” value was 8.69% [at 42.5 µM].

For the compound `N#CN=C1SCCN1Cc1ccc(Cl)nc1`, the “activity change, negative = cytotoxicity” value is 9.57%.

On to `O=P(O)(O)CN(CP(=O)(O)O)CP(=O)(O)O`, for which the Potency result is “inactive”.

On to `Cc1cccc2sc3nncn3c12`, for which the “activity change, negative = cytotoxicity” value was 8.53%.

On to `CN1C(=O)COc2c(C(=O)NC3CN4CCC3CC4)cc(Cl)cc21` (stereo not given), for which the “activity change, negative = cytotoxicity” value is 6.57% [at 42.5 µM].

As for `Cc1cc(OC(=O)N(C)C)nn1C(=O)N(C)C`, the “activity change, negative = cytotoxicity” value is 0.849%.

In the case of `CCOC1Oc2ccc(OS(C)(=O)=O)cc2C1(C)C` (stereo not given), the “activity change, negative = cytotoxicity” value is -2.81%.

For `C[C@@H](N)[C@@H](O)c1ccccc1`, the “activity change, negative = cytotoxicity” value is 11.4% [at 42.5 µM].

Regarding `CCC1(c2cccc(O)c2)CCCCN(C)C1` (stereo not given), the “activity change, negative = cytotoxicity” value is 0.379% [at 42.5 µM].

For the compound `CC(C)NCC(O)c1ccc([N+](=O)[O-])cc1` (stereo not given), the “activity change, negative = cytotoxicity” value was -1.42% [at 42.5 µM].

Take `CNC(=O)Oc1ccccc1C(C)C`: the “activity change, negative = cytotoxicity” value is 0.52%.

As to `ClCC1CO1` (stereo not given), the “activity change, negative = cytotoxicity” value was -5.11%.

Regarding `COc1ccccc1OC`, the “activity change, negative = cytotoxicity” value was 0.146%.

With `O=c1[nH]c2ccccc2o1`, the “activity change, negative = cytotoxicity” value is 6.36%.

Take `CC[C@H](O)C(C[C@H](C)N(C)C)(c1ccccc1)c1ccccc1`: the “activity change, negative = cytotoxicity” value is -12%.

In the case of `Clc1nc(Cl)nc(Nc2ccccc2Cl)n1`, the “activity change, negative = cytotoxicity” value was 8.21%.

In the case of `C=CCC1(C(C)CC)C(=O)NC(=O)NC1=O` (stereo not given), the “activity change, negative = cytotoxicity” value was -1.92% [at 42.5 µM].

In the case of `CC#Cc1cc(C)nc(Nc2ccccc2)n1`, the “activity change, negative = cytotoxicity” value is -8.7%.

`ClC(Cl)(Cl)Cl`: the “activity change, negative = cytotoxicity” value is -1.22%.

Consider `CCN1CCCC1CNC(=O)C(O)(c1ccccc1)c1ccccc1` (stereo not given), for which the “activity change, negative = cytotoxicity” value is -2.01% [at 42.5 µM].

As for `O=C(O)c1c(Cl)ccc2cc(Cl)cnc12`, the “activity change, negative = cytotoxicity” value was 6.9%.

For the compound `C[C@H](N)C(=O)c1ccccc1`, the “activity change, negative = cytotoxicity” value is -0.198%.

On to `COc1cccc(C=O)c1`, for which the “activity change, negative = cytotoxicity” value is 8.45%.

`C=CCCC#N`: the “activity change, negative = cytotoxicity” value was 1.05%.

Take `C=C(Cl)CCl`: the “activity change, negative = cytotoxicity” value was 1.74%.

Turning to `C=C(C)[C@H]1CN[C@H](C(=O)O)[C@H]1CC(=O)O`, the “activity change, negative = cytotoxicity” value is 9.05% [at 42.5 µM].

For the origin of these results see PubChem BioAssay (Tox21).
